According to PubChem BioAssay (NCATS):
Inconclusive results are not listed. Active and inactive are the calls of the source. Unless noted, the call rests on the fitted dose curve; in most records, active means well fitted curve in either direction with a large enough effect (not every such curve was filed as active); inconclusive means small, poorly fitted or top-dose-only effect, or another doubt; inactive means flat fitted curve, though single readings scatter.

Columns and labels:
[1] = AP1 Signaling Pathway (AID 357); conditions: ME-180 AP-1-bla reporter, EGF-induced, beta-lactamase ratio, 5 h; at 17.2 µM (top of the series) unless noted; further: on the % scale 0 is the no-effect control and ±100 the full control effect
How it was run: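 Titration-series screen for positive or negative modulators of EC50 EGF-induced signaling in ME-180 cells carrying an AP-1-driven beta-lactamase reporter. After 5 hours at 37 degrees Celsius, CCF4 460nm/530nm emission ratio gave %Activity; AC50 values derived.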

[2] = NFAT Signaling Pathway (AID 444); conditions: Jurkat NFAT-bla M1, carbachol, beta-lactamase ratio, 5 h; at 17.2 µM (top of the series) unless noted;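 further: carbachol stimulus at about its EC50 of 1 µM final; on the % scale 0 is the no-effect control and ±100 the full control effect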
How it was run: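 Read-out: CCF4 FRET ratio (460 nm/530 nm) after 1 h RT dye loading, used for %activity and AC50 from titration series. Cells: Jurkat NFAT-β-lactamase/M1 line, treated with compound plus 1 uM carbachol for 5 h, 37 °C.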

[3] = Stat Signaling Pathway (AID 446);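 further: ME-180 cervical cancer cells given 40 pM IL-6 alongside compound; SIE-controlled beta-lactamase reporter measured as 460/530 nm FRET emission ratio; on the % scale 0 is the no-effect control and ±100 the full control effect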
How it was run: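 Screening format detects activators and inhibitors alike: ME-180 SIE-bla cells stimulated at 40 pM IL-6 for 5 hrs with compound, then dual-emission beta-lactamase read at 405 nm excitation.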

[4] = target: Glucocorticoid receptor (Homo sapiens) (UniProt P04150); assay: GR-GFP Redistribution (AID 450;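 active means compounds whose dose series gives a full or clear partial fitted curve of increased nuclear translocation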; further: potency means the concentration at half of the fitted maximal effect); conditions: U2OS GR-GFP nuclear translocation, laser cytometry, 2 h
Chain of Glucocorticoid receptor (Homo sapiens) (P04150 whole entry, looked up): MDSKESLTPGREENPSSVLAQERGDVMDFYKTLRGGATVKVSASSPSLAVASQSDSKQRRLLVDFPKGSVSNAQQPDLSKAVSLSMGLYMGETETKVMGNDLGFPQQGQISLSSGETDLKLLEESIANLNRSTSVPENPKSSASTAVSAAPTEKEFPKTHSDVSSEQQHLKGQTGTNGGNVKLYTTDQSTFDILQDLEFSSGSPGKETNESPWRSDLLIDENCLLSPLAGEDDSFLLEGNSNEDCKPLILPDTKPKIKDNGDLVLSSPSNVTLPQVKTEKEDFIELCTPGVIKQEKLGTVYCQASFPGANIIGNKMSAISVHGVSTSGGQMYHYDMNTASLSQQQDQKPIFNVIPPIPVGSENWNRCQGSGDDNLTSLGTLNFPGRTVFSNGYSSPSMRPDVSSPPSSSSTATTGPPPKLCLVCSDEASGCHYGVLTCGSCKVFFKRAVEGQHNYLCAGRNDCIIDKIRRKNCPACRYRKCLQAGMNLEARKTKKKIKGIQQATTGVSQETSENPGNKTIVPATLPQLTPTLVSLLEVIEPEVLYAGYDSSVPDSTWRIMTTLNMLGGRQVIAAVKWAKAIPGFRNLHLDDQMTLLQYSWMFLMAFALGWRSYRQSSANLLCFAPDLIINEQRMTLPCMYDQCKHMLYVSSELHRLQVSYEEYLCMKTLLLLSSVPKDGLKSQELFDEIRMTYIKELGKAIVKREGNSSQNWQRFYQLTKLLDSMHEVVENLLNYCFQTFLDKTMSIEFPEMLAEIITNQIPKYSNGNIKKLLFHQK

COc1cccc(CN2CCN(C(=O)COc3ccc4ccccc4c3)CC2)c1
inactive: activity change, negative = inhibition [1] 2% | activity change, negative = inhibition [2] 13.9% | outcome [3] | Potency [4] > 20.6 µM

O=c1[nH]c(=O)n(-c2cccc(Cl)c2)c(O)c1C=NCCN1CCCCC1
inactive: activity change, negative = inhibition [1] -0.739% | activity change, negative = inhibition [2] -1.95% | outcome [3] | Potency [4] > 20.6 µM

CCCCOCCCn1c(N)c(C(=O)OC(C)COC)c2nc3ccccc3nc21 (stereo unspecified)
inactive: activity change, negative = inhibition [1] -11.7% | activity change, negative = inhibition [2] 29.2% | outcome [3] | Potency [4] > 20.6 µM

O=c1[nH]c(=O)n(Cc2ccco2)c(O)c1C=NCc1ccc2c(c1)OCO2
inactive: activity change, negative = inhibition [1] -17.4% | activity change, negative = inhibition [2] 2.74% | outcome [3] | Potency [4] > 20.6 µM

OC1(c2ccc(F)cc2)CCNC1 (stereo unspecified)
inactive: activity change, negative = inhibition [1] 7.87% | activity change, negative = inhibition [2] -14.3% | outcome [3] | Potency [4] > 20.6 µM

NCC1(c2ccc3c(c2)OCCO3)CCCC1
inactive: activity change, negative = inhibition [1] 3.9% | activity change, negative = inhibition [2] -11.3% | outcome [3] | Potency [4] > 20.6 µM

O=c1[nH]c(=O)n(Cc2ccccc2)c(O)c1C=NCCN1CCOCC1
inactive: activity change, negative = inhibition [1] 1.24% | activity change, negative = inhibition [2] -7.84% | outcome [3] | Potency [4] > 20.6 µM

O=c1[nH]c(O)c(C=NC2CCN(Cc3ccccc3)CC2)c(=O)[nH]1
inactive: activity change, negative = inhibition [1] 5.09% | activity change, negative = inhibition [2] -19.6% | outcome [3] | Potency [4] > 20.6 µM

O=C1c2ccccc2C(=O)N1Cc1nc2ccccc2c(=O)n1-c1cccnc1
inactive: activity change, negative = inhibition [1] 24% | activity change, negative = inhibition [2] -3.03% | outcome [3] | Potency [4] > 20.6 µM

COc1ccc(C2SCC(=O)Nc3c2c(=O)[nH]n3C2CCCCCC2)cc1 (stereo unspecified)
inactive: activity change, negative = inhibition [1] -18.2% | activity change, negative = inhibition [2] 1.93% | outcome [3] | Potency [4] > 20.6 µM

CC(=NCCO)c1c(O)n(C)c(=O)n(C)c1=O
inactive: activity change, negative = inhibition [1] 9.85% | activity change, negative = inhibition [2] -3.31% | outcome [3] | Potency [4] > 20.6 µM

O=c1[nH]c2ccccc2c(=O)n1-c1cccc(Cl)c1
inactive: activity change, negative = inhibition [1] 24.2% | activity change, negative = inhibition [2] -3.58% | outcome [3] | Potency [4] > 20.6 µM

CCOc1ccc(-n2c(O)c(C=NCCN3CCNCC3)c(=O)[nH]c2=O)cc1
inactive: activity change, negative = inhibition [1] 9.57% | activity change, negative = inhibition [2] 0.77% | outcome [3] | Potency [4] > 20.6 µM

OC(c1ccc(F)cc1)C(c1ccccc1)N1CCOCC1 (stereo unspecified)
inactive: activity change, negative = inhibition [1] -21.7% | activity change, negative = inhibition [2] -1.44% | outcome [3] | Potency [4] > 20.6 µM

O=c1[nH]c(=O)n(-c2cccc3ccccc23)c(O)c1C=NCCCn1ccnc1
inactive: activity change, negative = inhibition [1] 14.5% | activity change, negative = inhibition [2] -7.5% | outcome [3] | Potency [4] > 20.6 µM

C=CCOC(=O)C1=C(C)OC(N)=C(C#N)C12C(=O)N(CN1CCOCC1)c1ccccc12 (stereo unspecified)
inactive: activity change, negative = inhibition [1] 2.42% | activity change, negative = inhibition [2] -2.25% | outcome [3] | Potency [4] > 20.6 µM

CC(=O)CC(C)(C)n1c[n+](C)nn1
inactive: activity change, negative = inhibition [1] -8.26% | activity change, negative = inhibition [2] -3.99% | outcome [3] | Potency [4] > 20.6 µM

CC(=C1C(=O)c2ccccc2C1=O)N1CCN(CCN=Cc2c(O)n(C)c(=O)n(C)c2=O)CC1
inactive: activity change, negative = inhibition [1] -15.2% | activity change, negative = inhibition [2] -5.34% | outcome [3] | Potency [4] > 20.6 µM

CC(=O)OC1(Cc2ccccc2)CN2CCC1c1ccccc12 (stereo unspecified)
inactive: activity change, negative = inhibition [1] -0.0283% | activity change, negative = inhibition [2] -23.5% | outcome [3] | Potency [4] > 46 µM

CC(=O)OC1(c2ccc(C)cc2)CN2CCC1c1ccccc12 (stereo unspecified)
inactive: activity change, negative = inhibition [1] 7.68% | activity change, negative = inhibition [2] -10.3% | outcome [3] | Potency [4] > 20.6 µM

CN(C)CCOC(=O)c1cn(Cc2ccccc2)c2ccccc12
inactive: activity change, negative = inhibition [1] 16% | activity change, negative = inhibition [2] -13.6% | outcome [3] | Potency [4] > 20.6 µM

COc1ccc(C(=O)CN2CCOCC2)cc1F
inactive: activity change, negative = inhibition [1] 1.47% | activity change, negative = inhibition [2] 3.56% | outcome [3] | Potency [4] > 20.6 µM

CC1=NOC2(C)Nc3ncnn3C(c3ccccc3)C12 (stereo unspecified)
inactive: activity change, negative = inhibition [1] 20.5% | activity change, negative = inhibition [2] -2.94% | outcome [3] | Potency [4] > 20.6 µM

O=c1[nH]c(=O)n(Cc2ccccc2)c(O)c1C=NCCN1CCNCC1
inactive: activity change, negative = inhibition [1] 1.47% | activity change, negative = inhibition [2] -23.3% | outcome [3] | Potency [4] > 20.6 µM

CC(C)OC(=O)c1c(N)n(Cc2ccco2)c2nc3ccccc3nc12
inactive: activity change, negative = inhibition [1] -15.7% | activity change, negative = inhibition [2] 17.6% | outcome [3] | Potency [4] > 20.6 µM

CC(C)(C)OC(=O)c1c(N)n(Cc2ccco2)c2nc3ccccc3nc12
inactive: activity change, negative = inhibition [1] -26.4% | activity change, negative = inhibition [2] 5.75% | outcome [3] | Potency [4] > 20.6 µM

COc1ccc2c(c1)c(C(=O)O)c(C)n2CC(C)C
inactive: activity change, negative = inhibition [1] 12.3% | activity change, negative = inhibition [2] 1.61% | outcome [3] | Potency [4] > 20.6 µM

CC(=O)C1(c2ccccc2)CCNCC1
inactive: activity change, negative = inhibition [1] 6.36% | activity change, negative = inhibition [2] -17.3% | outcome [3] | Potency [4] > 20.6 µM

CC(C)C(=O)N1CCN(CCN=Cc2c(O)n(C)c(=O)n(C)c2=O)CC1
inactive: activity change, negative = inhibition [1] 10.2% | activity change, negative = inhibition [2] -6.53% | outcome [3] | Potency [4] > 20.6 µM

CCCCCCn1c(O)c(C=NCCCn2ccnc2)c(=O)[nH]c1=O
inactive: activity change, negative = inhibition [1] -8.92% | activity change, negative = inhibition [2] -9.29% | outcome [3] | Potency [4] > 20.6 µM

CCCC12CN3CN(C1)CC(CCC)(C3)C2O (stereo unspecified)
inactive: activity change, negative = inhibition [1] 21.7% | activity change, negative = inhibition [2] -5.01% | outcome [3] | Potency [4] > 20.6 µM

CCN(CC)CCN=Cc1c(O)n(CCc2ccccc2)c(=O)[nH]c1=O
inactive: activity change, negative = inhibition [1] -7.05% | activity change, negative = inhibition [2] -1.81% | outcome [3] | Potency [4] > 20.6 µM

CCCCCCn1c(O)c(C(C)=NC)c(=O)[nH]c1=O
inactive: activity change, negative = inhibition [1] -9.96% | activity change, negative = inhibition [2] 21.1% | outcome [3] | Potency [4] > 20.6 µM

CN1CCc2nc(SCC(=O)OC(C)(C)C)c(C#N)cc2C1
inactive: activity change, negative = inhibition [1] -5.69% | activity change, negative = inhibition [2] -15.8% | outcome [3] | Potency [4] > 20.6 µM
